Screening data as filed in PubChem BioAssay.
TROY NFkB inh – TROY signaling inhibition. Q293 LMP1-TROYcd NF-kB luciferase reporter, 4 h. inhibition, % at 10 µM. hit rate 0.98% among 360,000. AID 1347056;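 active means compounds whose plate-normalised and pattern-corrected inhibition of the luciferase reporter signal at the single screening dose is 50% or more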
Peg3 promoter – Peg3 promoter activity inhibition | HeLa PEG-Prom luciferase reporter, luminescence, overnight | inhibition, % at 20 µM | hit rate 1.7% among 360,000 | AID 588405;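 active means inhibition of at least 50% at 20 µM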
CF NFkB block – blocks PAF-induced NF-kB reporter in cystic fibrosis cells; KKLEB NF-kB-GFP reporter, GFP fluorescence overnight; inhibition, % at 5 µM; hit rate 0.86% among 360,000;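 active means at least 50% inhibition at 5 µM, scaled per plate between neutral and stimulator controls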;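 further: PAF is a Pseudomonas aeruginosa culture filtrate used as stimulus; plate controls were PAF-stimulated DMSO wells for no effect and unstimulated DMSO wells for full effect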
TWEAK-Fn14 inh – inhibitors of TWEAK-Fn14 interaction signaling; TWEAK-stimulated Fn14 reporter cells, luciferase luminescence, 8 h; inhibition, % at 10 µM; hit rate 2% among 360,000; in the data active means inhibition above about 50%
KKLEB cytotox – reduces viability of KKLEB cystic fibrosis airway cells; KKLEB CF airway cells viability, ATPlite luminescence, overnight; stronger effect = lower value; cells stimulated with P. aeruginosa culture filtrate; activity change (cytotoxicity), % at 5 µM; hit rate 0.36% among 360,000;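 active means corrected activity change at or below -50% at 5 µM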
HIF-2a inh – HIF-2a inhibition; 786-0 RCC cells HIF-2a reporter, luciferase luminescence, overnight; inhibition, % at 18.8 µM; hit rate 0.72% among 360,000; AID 624352;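 active means inhibition of the luminescence signal of 40% or more relative to plate controls, in a single-dose primary screen at 18.75 µM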
* = called active by the depositor; . = no result given. Shown are actives, neighbours in structure and some others; about 4% of the full set was active somewhere.

SMILES | TROY NFkB inh | Peg3 promoter | CF NFkB block | TWEAK-Fn14 inh | KKLEB cytotox | HIF-2a inh
O=C(Nc1ccccc1F)N(CCCN1CCOCC1)Cc1cc2cc3c(cc2[nH]c1=O)OCCO3 | 57.9* | 26.7 | -1.5 | 14.4 | 0.1 | 10.4
COc1ccc(-n2sc3c(c2=S)-c2cc(OC)ccc2NC3(C)C)cc1 | 8.8 | 8.5 | 9.4 | 0.2 | -7.9 | 41.4*
Cc1ccc(/C=N/Nc2nnc(Cl)c3ccccc23)cc1 | -57.7 | -183.8 | -32.9 | -2.8 | -47.7 | -197.3
Cc1n[nH]c(C)c1CCNC(=O)C1CCC(=O)N(CCc2cccc(F)c2)C1 (configuration not stated) | -15.8 | 5.2 | -16.2 | 58.0* | 3.4 | 9.7
CC1=C(C)/C(=N\OS(=O)(=O)c2ccc(C)cc2)C=CC1=O | -17.3 | 106.1* | 71.5* | 92.6* | -36.4 | 88.0*
COc1ccc(Cl)cc1NC(=O)C1CCN(C(=O)C2CC(=O)N(c3ccc(C)cc3)C2)CC1 (configuration not stated) | 17.6 | 4.0 | 0.6 | 0.3 | 2.2 | 6.8
c1ccc2nc(-c3nc4ccccc4o3)ccc2c1 | 58.3* | 18.9 | -39.7 | 93.6* | -26.7 | 17.3
CC(=O)n1nc(-c2ccccc2)nc1NCc1ccc(N(C)C)cc1 | -6.1 | -170.3 | 5.1 | -16.4 | -9.3 | -179.1
COc1ccc(C2C(C(N)=O)=C(C)Nc3nc(CCCO)nn32)cc1OC (configuration not stated) | 0.2 | -4.9 | -6.6 | 9.3 | -1.0 | 8.0
CCCN=C1CC(C)(C)CC(=O)/C1=C(/O)CCCN1C(=O)c2ccccc2C1=O | 3.2 | 5.8 | 8.3 | 4.9 | -2.5 | 9.4
COc1cc(/C=N/NC(=O)Cc2nnc(NC(=O)c3ccccc3)s2)ccc1O | -18.3 | 0.2 | 22.3 | -21.2 | -8.9 | 18.1
O=C(CSc1nccn(-c2ccc3c(c2)OCCO3)c1=O)Nc1ccccc1 | 66.2* | -104.2 | -13.1 | 62.4* | 9.9 | -87.4
O=C(CSc1cccc[n+]1[O-])NN(c1ccccc1)c1ccccc1 | -28.5 | -26.3 | -9.8 | 82.7* | 3.0 | -34.6
COC(=O)c1ccc(-c2nc(O)c(C)s2)cc1 | 3.0 | -3.3 | -12.4 | 6.0 | 6.0 | -11.2
COc1ccc(-c2cc(C#N)nc(Cl)n2)cc1 | 79.9* | 38.9 | 0.6 | 30.3 | -9.5 | 13.8
COc1cccc(S(=O)(=O)NCc2ccc(C(=O)Nc3ccc(Cl)c(Cl)c3)cc2)c1 | -1.9 | 4.7 | -10.9 | 6.1 | 3.6 | 13.4
CCCCc1nc(C(N)=O)c2[nH]c(=O)n(-c3ccccc3F)c2n1 | -7.2 | 10.9 | 1.0 | -27.5 | 1.0 | 16.4
CCN(CC)CCNc1ncnc2c1sc1nc(N3CCOCC3)c3c(c12)CC(C)(C)SC3 | 7.5 | 103.6* | 38.2 | -84.4 | -40.6 | 34.0
CC(C)Cn1c(N)c(C(=O)COC(=O)COc2cccc(C(F)(F)F)c2)c(=O)n(C)c1=O | 13.3 | 1.9 | -4.9 | 3.3 | 5.3 | 15.8
CC(C)(C)c1cc(=O)[nH]c(SCc2ccccc2Cl)n1 | 54.1* | 7.1 | -3.1 | -4.6 | 8.9 | 14.1
C[C@@H]1CN([C@@H](C)CO)C(=O)c2cccc(NC(=O)Nc3ccc(F)cc3)c2O[C@@H]1CN(C)Cc1ccc(Oc2ccccc2)cc1 | 31.4 | 38.2 | 10.9 | -13.0 | -13.7 | -3.3
Cc1cc2ncc(-c3ncc(C(F)(F)F)cc3Cl)cn2n1 | 43.9 | -2.7 | 2.8 | 83.8* | 6.4 | -30.0
O=C(O)C(NS(=O)(=O)c1ccc(F)cc1)c1ccccc1 (configuration not stated) | 14.1 | -0.3 | -3.9 | 89.5* | 5.8 | 7.8
O=C(COC(=O)CNC(=O)c1ccccc1Cl)Nc1ncc(C(F)(F)F)cc1Cl | 10.7 | 5.5 | 8.2 | 2.2 | 2.8 | 18.5
COC(=O)N/N=C/c1c(C)c(C(=O)c2ccc(F)cc2)n2ccccc12 | 15.3 | 22.5 | 2.1 | 9.8 | 5.4 | 26.0
SMILES | TROY NFkB inh | Peg3 promoter | CF NFkB block | TWEAK-Fn14 inh | KKLEB cytotox | HIF-2a inh
Cc1ccc(-c2csc3ncn(/N=C/N(C)C)c(=O)c23)o1 | 9.7 | 10.3 | -2.9 | 98.5* | -6.1 | 9.7
Cc1cc(C(=O)COC(=O)c2ccc[nH]c2=O)c(C)n1C1CC1 | 19.4 | -81.7 | -9.1 | 30.7 | 0.7 | -36.6
O=C(Cc1cccs1)NCCSc1c(-c2ccc(Cl)cc2)[nH]c2ccccc12 | 51.1* | 41.9 | 25.2 | 81.0* | -29.5 | -20.4
Cc1ccc(CN2CCN(Cc3ccon3)CC2CCO)cc1 (configuration not stated) | -6.0 | 4.6 | 8.9 | -13.4 | 1.2 | 10.4
Cc1cc(C)nc(NC(=O)c2cccs2)c1 | -14.8 | -50.2 | -27.7 | 10.1 | 13.2 | -97.4
Cc1cc(C(=O)N/N=C/c2ccc(Cl)c([N+](=O)[O-])c2)c(C)n1-c1ccc(F)cc1 | 41.6 | 105.3* | 1.0 | 63.2* | 1.4 | 60.9*
O=C(C1CCCC1)N1CCCC(Nc2ccc(F)cc2)C1 (configuration not stated) | -7.2 | 10.6 | -1.8 | -4.1 | 2.5 | 9.0
COc1cccc(OC)c1C(=O)NCc1ccco1 | 7.4 | -0.8 | 5.1 | -12.9 | -0.9 | -0.7
CC(C)CC(N)c1csc(Nc2ccc(C(F)(F)F)cn2)n1 (configuration not stated) | 2.6 | 101.7* | 17.4 | 2.0 | -19.6 | -11.5
O=C(/C=C\c1ccc2c(c1)OCO2)Nc1c2c(nn1-c1ccc(Cl)cc1)CSC2 | 10.7 | 13.9 | -45.2 | -85.1 | 1.6 | 22.5
O=[N+]([O-])c1cccc(-c2csc(N/N=C/c3cccc(O)c3)n2)c1 | 51.3* | 101.8* | 40.4 | 58.1* | 11.0 | -274.8
CCN(CC)CCOC(=O)c1ccc(NC(=O)/C=C/c2cccs2)cc1 | 74.2* | -76.9 | 5.1 | 63.7* | -0.4 | -64.3
C=C(c1ccc(O)cc1)c1ccc(O)cc1 | 51.5* | -14.1 | -15.4 | 41.6 | 11.4 | 35.2
COc1ccccc1CN1C(=O)C(C)ON=C1c1ccccc1F (configuration not stated) | -2.9 | -2.0 | -17.4 | 3.8 | -2.2 | -3.0
COc1cc(/C=N/Nc2nc3ccccc3o2)cc(OC)c1O | -26.9 | -64.3 | -22.7 | -1.7 | 13.1 | -112.9
C#CCOCCOCCOCCNc1nc(N2CCN(C(=O)CCCCCCCCCCNC(=O)Cn3cc(C[C@@H](C)O)nn3)CC2)nc(N2CCN(C(=O)CCCCCCCCCCNC(=O)[C@H](CCCCN)n3cc(C[C@@H](C)CC)nn3)CC2)n1 | 37.7 | 99.2* | 9.6 | 25.7 | -23.2 | 3.8
CN(C)S(=O)(=O)N1CCC(n2nccc2NC(=O)CCc2ccccc2)CC1 | 6.3 | -3.5 | 1.4 | -5.8 | 8.1 | 3.3
COC(=O)C1=C(C)N(Cc2ccco2)C(=O)/C1=C\c1ccc(N(C)C)cc1 | -2.1 | 0.0 | -34.5 | -4.3 | -18.9 | -2.2
Cc1sc2ncnc(Sc3nnnn3-c3ccccc3)c2c1C | 66.5* | 72.2* | 79.9* | 101.4* | -53.5* | 23.9
CC(C)Cn1c(N)c(C(=O)COC(=O)CC23CC4CC(CC(C4)C2)C3)c(=O)n(C)c1=O | 59.3* | 22.0 | -4.4 | 72.9* | -3.7 | 16.8
CCOC(=O)c1ccc(-n2c(CN3CCN(CC)CC3)nc3ccc([N+](=O)[O-])cc3c2=O)cc1 | 29.6 | 4.8 | -4.3 | 14.6 | -7.6 | -10.4
